From PubChem BioAssay AID587 (National Center for Advancing Translational Sciences (NCATS), 2007) come the findings set out here.

SMILES strings stand for the structures. In all, about 59,000 compounds went through this assay and about 35 (0.06%) were called active. About 19% were inconclusive and are not listed. This is one part of a sample in which actives are shown more often than they occur. No stated cut-off is given here; in the data, active means max dye-equivalent concentration above about 10 nM; inconclusive means between about 1.1 nM and that limit; inactive means weaker than that.

A short description of this assay: qHTS Assay for Spectroscopic Profiling in Texas Red Spectral Region. Particulars: Compound fluorescence, Texas Red channel, 547/618 nm. From the text:
NIH Molecular Libraries Screening Centers Network [MLSCN] NIH Chemical Genomics Center [NCGC] […] Occasionally, the artifactual effect may originate from the compound#s own spectral or other biophysical properties which generally tend to track its assay concentration. Pre-screening/profiling the library with respect to the compounds# spectral properties should help one exclude false positives early on. While the most informative fluorescent profiling data set is obtained by performing a full excitation and emission scan of each well by using a monochromator-based plate reader, such an approach is practical only on a very limited scale as scanning each well requires long time. An alternative approach, applied here, is to perform plate reader scans using selected excitation and emission wavelength pairs to generate a multidimensional relational database that correlates compound concentration and the respective relative fluorescence intensity at a given wavelength set. A standard curve of Texas Red (TR) present on each plate as six-point concentration series, was used to compute a normalized fluorescence response, termed dye-equivalent concentration, for each compound at each concentration.
NCGC Assay Protocol Summary: Buffer: 100 mM Tris buffer, pH 8.0 Dye standard plate: The wells in columns 1 through 4 of a Kalypsys polypropylene 1536-well compound plate were filled with standard solutions of fluorophore corresponding to the spectral region of interest. Solutions of TR were placed in the following wells: U1, V1: 3 mM, U2, V2: 300 uM, U3, V3: 30 uM, U4, V4: zero (DMSO), W1, X1: 3 uM, W2, X2: 900 nM, W3, X3: 300 nM, W4, X4: zero (DMSO). Assay Steps: Six uL of buffer were dispensed to 1536-well Greiner black plates. Compounds and dye standards (23 nL) were transferred via Kalypsys PinTool. The plates were incubated for 15 min at room temperature, and then read on ViewLux (Perkin-Elmer) High-throughput CCD imager using 547 nm and 618 nm excitation and emission filter set. Keywords: NIH Roadmap, MLSCN, MLI, MLSMR, qHTS, NCGC, Texas Red, Fluorescent Profiling.
(qHTS replaces the single test concentration by a dilution series.)
For the molecule `O=c1c(-c2ccc(F)c(F)c2)nc2cncnc2n1-c1ccccc1`, the max dye-equivalent concentration entry was “inactive”. In the case of `CC(C(=O)N1CCOCC1)N1c2cccc3cccc(c23)S1(=O)=O` (stereo not given) it was “inactive”; in that of `CN(C)c1ncc2nc(-c3ccc(F)cc3)c(=O)n(Cc3ccc(F)cc3)c2n1`, “inactive”; in that of `COc1ncc2nc(-c3ccc(Cl)cc3)c(=O)n(C)c2n1`, “inactive”. Under `CC(C)C1N=C2c3ccccc3N=C(SCC(=O)c3ccc(O)c(O)c3)N2C1=O` (stereo not given) stands “inactive”. In the case of `CC(C)c1ccc(NC(=O)NC2CCCCC2)cc1` it was “inactive”; in that of `Cc1cc(N2CCCCC2)nc2ccc(Cc3ccc4nc(N5CCCCC5)cc(C)c4c3)cc12`, “inactive”. As for `COc1ccc2nccc(C(=O)O)c2c1`, the max dye-equivalent concentration entry is “inactive”. Under `CCCCCNC(=O)Cc1ccc(OC)cc1` stands “inactive”. For the molecule `CC(C)c1nc2oc3c(N4CCN(C)CC4)ncnc3c2c2c1CCC2`, the max dye-equivalent concentration result is “inactive”. In the case of `COC(=O)CN(c1nc(C)c(Cl)c(OC)n1)S(=O)(=O)c1ccc(C)cc1` it was “inactive”; in that of `COc1ccc(N2CCN(C(=O)CSc3nnc4ncccn34)CC2)cc1`, “inactive”. Regarding `Cn1c(-c2ccc(C(=O)c3ccccc3)s2)nc2ccccc21`, the max dye-equivalent concentration result was “inactive”. In the case of `CC(C)(C)c1ccc(C(=O)NCCC(=O)NCc2ccco2)cc1` it was “inactive”; in that of `Cn1cc(-c2nc3cnc(N4CCNCC4)nc3n(CCc3ccccc3)c2=O)c2ccccc21`, “inactive”; in that of `O=C(O)C1CCCCC1C(=O)Nc1ccc(Cl)cc1` (stereo not given), “inactive”. Under `CN(c1ccc(C(=O)NCCC2=CCCCC2)cc1)S(C)(=O)=O` stands “inactive”; under `Cc1cccc2cc(CN(Cc3nnnn3Cc3ccccc3)C3CCCC3)c(=O)[nH]c12`, “inactive”.

Turning to `Cc1cnc(NC(=O)CSc2nnc(-c3ccc(Cl)cc3Cl)n2N)s1`, the max dye-equivalent concentration result is “inactive”. In the case of `Oc1ccc2ccccc2c1C=NCc1c(O)ccc2ccccc12` it was “inactive”; in that of `CCc1c(C)sc(NC(=O)c2ccc(Br)o2)c1C(=O)OC`, “inactive”. In the case of `COc1ccc(OC)c(C(=O)CSc2nnc(-c3cccs3)o2)c1`, the max dye-equivalent concentration entry was “inactive”. With `COc1c(F)c(F)c(-c2csc(N)n2)c(F)c1F`, the max dye-equivalent concentration entry is “inactive”.

As for `CN1CCc2c(sc3c2c(NCc2ccco2)nc2nnnn23)C1`, the max dye-equivalent concentration result is “inactive”. Under `O=C(NCCCCO)C(F)(F)C(F)(F)C(F)(F)C(=O)NCCCCO` stands “inactive”.

With `COc1ccc(-c2nc3cnc(N(C)C)nc3n(Cc3cccs3)c2=O)cc1`, the max dye-equivalent concentration result is “inactive”.

As for `CCCCCC(=O)Nc1ccc2oc(-c3ccncc3)nc2c1`, the max dye-equivalent concentration entry is “inactive”. Under `COc1ccccc1CNC(=O)CCCNS(=O)(=O)c1cccc2nsnc12` stands “inactive”. In the case of `COc1ccccc1CNc1ncnc2ccc(-c3ccc4c(c3)OCO4)cc12` it was “inactive”; in that of `CC1Cc2cc(/C(O)=C3\C(=O)C(=O)N(CCN4CCOCC4)C3c3ccccc3F)ccc2O1` (stereo not given), “inactive”. For `Cc1nc2cnc(N3CCN(C)CC3)nc2n(C[C@H]2CCCO2)c1=O`, the max dye-equivalent concentration entry is “inactive”. In the case of `O=C(NCc1ccco1)c1cnn2c(C(F)(F)F)cc(-c3ccco3)nc12` it was “inactive”; in that of `CCOC(=O)N1CCC(Nc2c(NCCCN3CCN(c4ccc(OC)cc4)CC3)c(=O)c2=O)CC1`, “inactive”; in that of `Cn1c(=O)c(-c2ccccc2)nc2cnc(N3CCNCC3)nc21`, “inactive”. In the case of `COc1ccc(CCn2c(-c3ccco3)nc3nc4ccccc4nc32)cc1OC` it was “inactive”; in that of `CCCOC(=O)C1=C(C)NC2=C(C(=O)C(C(=O)OC)C(C)C2)C1c1ccc(N(C)C)cc1` (stereo not given), “inactive”. Under `CCOc1ccc(CCNC(=O)C2CCN(c3ccc(N4CCOCC4)nn3)CC2)cc1OCC` stands “inactive”; under `Cc1ccc2nc(-c3ccc(SCC(=O)Nc4cc(C)on4)nc3)[nH]c2c1`, “inactive”; under `COCCNC(=O)C(c1ccc(C)o1)N(Cc1cccs1)C(=O)c1snc(C(N)=O)c1N` (stereo not given), “inactive”. In the case of `Cc1nn2c3ccccc3nc2n(C)c1=O`, the max dye-equivalent concentration result was “inactive”.

In the case of `Cc1c(C(=O)CN2CCOCC2)[nH]c2ccccc12`, the max dye-equivalent concentration entry is “inactive”. Under `COc1ccc(-n2c(=O)c(C)nc3cnc(N4CCOCC4)nc32)cc1` stands “inactive”.

Regarding `N#Cc1ccccc1-c1ccc2ncnc(NCc3cccnc3)c2c1`, the max dye-equivalent concentration entry was “inactive”. In the case of `O=C(CN1CCN(c2ccccn2)CC1)NCc1cccs1` it was “inactive”; in that of `O=C(Nc1ccc2c(c1)OCCO2)C1CCCN(c2ncccn2)C1` (stereo not given), “inactive”. In the case of `CC1Cn2c(nnc2-c2cccs2)S1` (stereo not given) it was “inactive”; in that of `COCCn1c(=O)c(-c2ccc(OC)cc2)nc2cnc(Oc3cccc(Cl)c3)nc21`, “inactive”; in that of `COCCn1c(=O)c(C)nc2cnc(N(C)C)nc21`, “inactive”. For `Cn1c(=O)c(CCc2ccccc2)nc2cnc(Nc3ccccc3)nc21`, the max dye-equivalent concentration entry was “inactive”. For `Cc1nc(NCc2ccccc2)c(C(N)=O)c2c1COC(C)(C)C2`, the max dye-equivalent concentration result is “inactive”.

For `COc1ccc2oc(=O)c(C(=O)N3CCN(c4ccccc4F)CC3)cc2c1`, the max dye-equivalent concentration result was “inactive”. For `Cc1cc(NC(=O)Cn2nc(C(F)(F)F)c3c2CCCC3)no1`, the max dye-equivalent concentration result is “inactive”. In the case of `Cc1ccc(F)cc1NC(=O)c1ccc2c(c1)OCO2` it was “inactive”.

Turning to `Cc1nc2nc(COc3ccccc3)[nH]n2c(=O)c1C`, the max dye-equivalent concentration entry is “inactive”.

For the molecule `O=c1[nH][nH]c(=O)c2cc(N3CCCC3)ccc12`, the max dye-equivalent concentration entry was “inactive”.
